# Measurements reported in PMC4336329 (PLoS ONE, 2015).
# Hit rate of the full screen: of about 310,000 compounds, about 14,000 (4.5%) showed an effect of 50% or more. The effect is printed as a negative number. The entries come from a sample that favours strong results as a whole.
# Target: human ether-à-go-go-related gene (hERG) potassium channel (human, UniProt Q12809)
# Assay: primary screen, population patch clamp on CHO cells stably expressing hERG; higher = less effect of the substance
# 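Note: peak tail current of the secondary pulse compared with the same well before compound.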
# Chain of human ether-à-go-go-related gene (hERG) potassium channel (Q12809 whole entry, looked up): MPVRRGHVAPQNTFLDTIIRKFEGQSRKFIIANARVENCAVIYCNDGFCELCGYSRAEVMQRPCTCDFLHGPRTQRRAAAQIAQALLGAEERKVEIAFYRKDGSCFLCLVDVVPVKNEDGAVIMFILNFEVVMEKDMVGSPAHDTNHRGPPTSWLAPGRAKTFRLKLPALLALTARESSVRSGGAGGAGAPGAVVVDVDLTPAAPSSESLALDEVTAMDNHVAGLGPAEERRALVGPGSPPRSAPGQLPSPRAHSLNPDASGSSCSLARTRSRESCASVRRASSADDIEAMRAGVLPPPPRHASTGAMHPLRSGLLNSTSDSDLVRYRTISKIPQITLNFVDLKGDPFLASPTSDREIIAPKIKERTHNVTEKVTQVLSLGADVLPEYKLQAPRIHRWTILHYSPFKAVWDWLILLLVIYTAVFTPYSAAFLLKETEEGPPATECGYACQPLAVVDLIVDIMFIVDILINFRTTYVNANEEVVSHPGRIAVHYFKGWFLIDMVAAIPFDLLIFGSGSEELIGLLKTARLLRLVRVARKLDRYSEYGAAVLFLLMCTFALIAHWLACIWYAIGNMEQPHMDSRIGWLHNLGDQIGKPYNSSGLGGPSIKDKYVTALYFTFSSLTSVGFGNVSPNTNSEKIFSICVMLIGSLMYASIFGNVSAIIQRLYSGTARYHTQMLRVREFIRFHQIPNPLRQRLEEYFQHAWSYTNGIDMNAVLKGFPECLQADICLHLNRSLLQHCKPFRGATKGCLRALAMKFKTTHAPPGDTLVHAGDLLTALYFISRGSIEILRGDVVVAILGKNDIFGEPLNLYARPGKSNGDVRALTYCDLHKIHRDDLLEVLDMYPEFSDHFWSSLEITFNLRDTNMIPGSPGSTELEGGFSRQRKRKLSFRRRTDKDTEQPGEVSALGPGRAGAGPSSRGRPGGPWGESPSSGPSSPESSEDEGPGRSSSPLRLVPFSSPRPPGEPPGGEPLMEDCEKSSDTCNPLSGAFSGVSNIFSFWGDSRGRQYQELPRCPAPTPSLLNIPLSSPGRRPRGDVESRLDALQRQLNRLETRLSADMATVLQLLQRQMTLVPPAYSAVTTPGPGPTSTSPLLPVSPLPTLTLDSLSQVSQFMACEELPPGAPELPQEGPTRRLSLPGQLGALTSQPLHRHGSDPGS
row,Structure (SMILES),"hERG current change (%, negative = inhibition) at 10uM"
1,Cc1ccccc1C(=O)NCCNC(=O)c1ccccn1,6.75%
2,CCN(CC(=O)NCc1cccs1)C(=O)c1cccc(S(=O)(=O)NC)c1,-12.2%
3,CC(=O)c1ccc(OCC(O)CN2CCN(Cc3ccc4c(c3)OCO4)CC2)cc1 (stereo not drawn),-34.8%
4,COc1ccc(Nc2nc(N)nc(CN3CCC(Cc4ccccc4)CC3)n2)cc1,-79%
5,CCN1CCN(C(=O)c2ccc3nc(-c4ccccc4)c(-c4ccccc4)nc3c2)CC1,-17.4%
6,CCCCN1C(=O)c2ccc(C(=O)Nc3ccc(S(=O)(=O)N(C)C)cc3)cc2C1=O,-0.448%
7,COCc1ccc(C(=O)N2CCCC(N(C)CCc3ccc(OC)c(OC)c3)C2)s1 (stereo not drawn),-62.4%
8,C#CCN1CCN(c2cccc(C(F)(F)F)c2)CC1,8.78%
9,CNC(=S)NNC(=O)c1cc(C(C)(C)C)nn1Cc1ccc(F)cc1,14.6%
10,Cc1cc(C)n(-c2nc(SCC(=O)N3CCCC3)c3c4c(sc3n2)CCCC4)n1,-9.29%
11,O=c1oc2ccccc2c(Nc2ccccc2)c1CN1CCCCC1,-57.1%
12,CC(C)CC(N)c1cn([C@@H](CCC(=O)O)C(=O)N2CCNCC2)nn1.Cl (stereo partly drawn),17.2%
13,COc1cccc(CNC(=O)CSc2nc3ccc(C)cc3[nH]2)c1,6.22%
14,CCOC(=O)c1sc(=N)n(-c2ccc(OC)cc2)c1C,-4.06%
15,CCCOc1ccc(CN(CCO)CCO)cc1[N+](=O)[O-].Cl,-54.2%
16,CN1CCN(CCNC(=O)Nc2ccc(Cl)cc2)CC1,-0.17%
17,COC(=O)[C@@H](NC(=O)NCCC1=CCCCC1)C(C)C,-3.29%
18,O=C1N(c2cccc(Cl)c2)C(c2cccnc2)N2CCCN12 (stereo not drawn),-4.39%
19,COc1ccc(CCn2c(=O)[nH]c3cc(C(=O)NCCCN4CCOCC4)ccc3c2=O)cc1OC,28.6%
20,CC(C)(C)OC(=O)N1CCC(c2c(C(=O)NCC3CCN(C4CCCC4)C3)cnn2-c2ccc(F)cc2)CC1 (stereo not drawn),-50.5%
21,COc1cc(CCC(=O)N2CCN(c3ccc([N+](=O)[O-])cc3)CC2)cc(OC)c1OC,-78.4%
22,O=C1CN(C(=O)CSc2nc3ccccc3c(=O)n2CC2CCCO2)c2ccccc2N1 (stereo not drawn),-31.3%
23,Cc1cc(C)cc(NC(=O)CCCCCN2C(=O)[C@@H]3Cc4ccccc4CN3C2=O)c1,-51.9%
24,Cc1ccc2c(c1)N(C(=O)CCC(=O)N1CCN(c3ccccn3)CC1)CC(C)O2 (stereo not drawn),-46.1%
25,COCCN1C(=O)/C(=C/c2ccc(OCc3ccc(C(=O)O)cc3)c(OC)c2)SC1=Nc1ccccc1,7.58%
26,O=C(CCc1ccccc1)OCCOC(=O)CCc1ccccc1,22.1%

row,Structure (SMILES),"hERG current change (%, negative = inhibition) at 10uM"
1,N#CCn1nnc(-c2ccc3c(c2)OCO3)n1,-4.09%
2,CCOC(=O)C1=C(C)Nc2ccccc2N/C1=N\S(=O)(=O)c1ccc(Cl)cc1,-7.32%
3,CCOc1cnc(C(=O)NNC(=O)c2ccccc2Br)o1,11%
4,Cc1ccc(-n2nc(C(=O)O)cc2-c2ccccc2)cc1,14.5%
5,COc1cccc(CN2CCCC(CNC(=O)c3ccc(F)cc3)C2)c1OC (stereo not drawn),-49.1%
6,COc1ccc(C)cc1NC(=O)CCN1CCN(c2ccccc2)CC1,-10.3%
7,Cn1nnc2cc(C(=O)N3CCN(c4ccccc4)CC3)ccc21,-3.95%
8,C=CCNC(=O)c1onc(CS(=O)(=O)c2cc(C)cc(C)c2)c1C(=O)NCC=C,-8.18%
9,CCOc1ccc(OCCOCCN2CCc3ccccc3C2)cc1,-74.8%
10,CCOC(=O)c1ccc(NC(=O)CN2CCN(Cc3ccccc3)CC2)cc1,-51%
11,Cc1ccccc1S(=O)(=O)Cc1ccc(C(=O)N(C)C2CCCCC2)o1,-12.5%
12,CCc1ccccc1NC(=O)CN1CCN(CC(=O)Nc2cc(C)ccc2OC)CC1,-28.4%
13,O=C(NCCOc1cccc2cccnc12)c1cccs1,-12.8%
14,CN1C(=O)N2CN(C3CCCCC3)CN3C(=O)N(C)C1C23 (stereo not drawn),9.88%
15,O=C(NC1CCOCC1)C1CCC(=O)N(Cc2cccc(C(F)(F)F)c2)C1 (stereo not drawn),13.7%
16,Cc1ccc(C)c(NC(=O)CN(C)C(=O)/C=C/c2ccco2)c1,15.7%
17,O=C(NC(=S)Nc1ccc(CN2CCOCC2)cc1)c1ccc2c(c1)OCCO2,-13.9%
18,Cc1c(Cl)cccc1NC(=S)N(CCCN1CCOCC1)Cc1ccco1,-43.9%
19,CCOC(=O)N1CCN(C(=O)COC(=O)C2CCN(S(=O)(=O)c3c(Cl)cccc3Cl)CC2)CC1,-38.1%
20,CC(C)C(=O)Nc1cccc(-c2cnc3ccccc3n2)c1,4.12%
21,O=C(COC(=O)c1ccc([N+](=O)[O-])o1)Nc1cccc(S(=O)(=O)N2CCOCC2)c1,-19.4%
22,O/N=C/c1cccc[n+]1CCCCCC[n+]1ccccc1/C=N/O.[Br-],20.1%
23,CCN(c1cccc(C)c1)S(=O)(=O)c1ccc2c(c1)NC(=O)CS2,-7.28%
24,CCOc1ccc(Nc2cc(C)nc3c(C)cccc23)cc1,-45.6%
25,CSc1cccc(CN2CCC(CCC(=O)NC3CC3)CC2)c1,-62.6%
